In the test the target is Peroxisome proliferator-activated receptor gamma (Homo sapiens) (UniProt P37231). Briefly: ATG_hPPARg_EcoTox2: Attagene TRANS-FACTORIAL EcoTox-2 HepG2 Assay for human Peroxisome Proliferator-activated Receptor gamma (PPARg). Here is the method:
ATG_EcoTox2 is a cell-based, multiplexed assay created by modifying the existing Attagene TRANS-FACTORIAL system to include a panel of nuclear receptors from some or all the following species: human (Homo sapiens), african clawed frog (Xenopus laevis), rainbow trout (Oncorhynchus mykiss), japanese medaka (Oryzias latipes), and zebrafish (Danio rerio). The ECOTOX2-FACTORIAL format uses HepG2, a human liver cell line, with measurements taken at 24 hours after chemical dosing in a 24-well plate. ATG_hPPARg_EcoTox2 is one of 29 assay components calculated in the ATG_EcoTox2 assay. It is designed to make measurements of mRNA induction, a form of inducible reporter, as detected with fluorescence intensity signals by Reverse transcription polymerase chain reaction (RT-PCR) and Capillary electrophoresis technology.The assay endpoint ATG_hPPARg_EcoTox2 was analyzed in the positive analysis fitting direction relative to DMSO as the negative control and baseline of activity. Using a type of inducible reporter, measures of mRNA for gain-of-signal activity can be used to understand the reporter gene at the transcription factor-level as they relate to the gene PPARg. Furthermore, this assay endpoint can be referred to as a primary readout, because this assay has produced multiple assay endpoints where this one serves a reporter gene function. To generalize the intended target to other relatable targets, this assay endpoint is annotated to the nuclear receptor intended target family, where the subfamily is non-steroidal.
Human liver HepG2 cells are transiently transfected with multiple reporter transcription units (MRTUs) in 6-well plates using FuGene 6 reagent (Roche; 3 ml FuGene/1 mg DNA). The MRTU constructs are regulated by a cis-regulating element (promoter). Each RTU expresses a GAL4-UAS that regulates the transcription of a nearby target reporter gene sequence. A major difference between the CIS and TRANS system is that in CIS activities of endogenous TFs are measured, whereas the TRANS assay evaluates changes in activities of exogenous, chimeric NR-Gal4 proteins. […] At the end of 24 hour incubation, total RNA was isolated using TriZol reagent (Invitrogen). The isolated RNA is then reverse-transcribed using oligo(dT) primer and Mo-MLV reverse transcriptase (Invitrogen) with DNAse I (Ambion) treatment for 30 min. The one-tenth of the produced cDNA was amplified by PCR using Taq DNA polymerase (Invitrogen) and two reporter sequence-specific primers. […] The fragments were purified using Qiaquick PCR columns (Qiagen), analyzed on an ABI 3130xL genetic analyzer (Applied Biosystems) with peak positions identified by using a set of X-rhodamine (ROX)-labeled MapMarker1000 molecular weight standards (BioVentures). […]

Calls of active or inactive are those of the source. The calls were made as follows: active = hit-call score of the fitted dose curve at least 0.9, where 1 is the maximum; inactive = score below 0.9.

Four molecules from PubChem BioAssay AID2284351 (EPA ToxCast) can be followed below.

Chain of Peroxisome proliferator-activated receptor gamma (Homo sapiens) (P37231 whole entry, looked up): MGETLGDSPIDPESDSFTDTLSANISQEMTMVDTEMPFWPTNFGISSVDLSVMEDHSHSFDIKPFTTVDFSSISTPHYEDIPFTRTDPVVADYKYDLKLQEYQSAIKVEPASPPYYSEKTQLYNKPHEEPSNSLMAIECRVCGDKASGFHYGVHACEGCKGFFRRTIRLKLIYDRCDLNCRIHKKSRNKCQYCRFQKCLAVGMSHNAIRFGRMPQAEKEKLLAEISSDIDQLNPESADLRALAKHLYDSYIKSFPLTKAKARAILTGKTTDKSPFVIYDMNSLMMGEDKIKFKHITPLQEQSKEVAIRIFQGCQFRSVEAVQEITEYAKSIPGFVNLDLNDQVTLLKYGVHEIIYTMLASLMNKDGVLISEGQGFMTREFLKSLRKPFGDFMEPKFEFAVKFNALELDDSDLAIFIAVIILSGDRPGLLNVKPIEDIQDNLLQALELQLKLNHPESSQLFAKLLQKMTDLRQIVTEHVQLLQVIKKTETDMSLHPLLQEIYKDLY

As to `O=S(=O)(O)C(F)(F)C(F)(F)C(F)(F)C(F)(F)C(F)(F)C(F)(F)F`, the AC50 was 42.7 µM (active). For the molecule `O=P(Oc1ccccc1)(Oc1ccccc1)Oc1ccccc1`, the AC50 is 5.76 µM (active). As to `CCCCOCN(C(=O)CCl)c1c(CC)cccc1CC`, the AC50 is 1.53 µM (active). For `[Cl][Sn]([c]1ccccc1)([c]1ccccc1)[c]1ccccc1`, the AC50 is 0.0461 µM (active).

The term AC50 denotes the concentration giving half of the maximal activity seen.
